Bioassay records from PubChem.
Rows were chosen to be rich in hits. Some 12% of all compounds tested hit in one or more screens of this group.
Sfp inh – qHTS Assay for Inhibitors of Bacillus subtilis Sfp phosphopantetheinyl transferase (PPTase). Biochemical Sfp PPTase activity, qHTS. Potency, µM, usual class: inhibitors. AID 1490, 2009. actives 3.5% (n = 310,000). 4'-phosphopantetheinyl transferase ffp (Bacillus subtilis), Q9F4F7;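 also: the enzyme is Sfp with the accession as filed and its product quenches rhodamine fluorescence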
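Step 1, compound plus 15 nM Sfp-PPTase, 15 min, room temperature. Step 2, add rhodamine-CoA (5 uM) and BHQ-2-YbbR (12.5 uM). Step 3, read 525/598 nm fluorescence at 0 and 30 min.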
JMJD2A Tudor inh – qHTS Assay for Inhibitors of JMJD2A-Tudor Domain; AlphaScreen JMJD2A-Tudor / H3K4me3 peptide binding; Potency, µM (series often up to 114 µM), actives largely listed as inhibitors; actives 4.4% (n = 390,000); also: nearly all actives have a fitted effect of over 50% in size
G9a inh – qHTS Assay for Inhibitors of Histone Lysine Methyltransferase G9a; Histone-lysine N-methyltransferase EHMT2 (Homo sapiens), Q96KQ7; Potency, µM (titrated, usually from 102 µM), actives largely listed as inhibitors; G9a H3K9 monomethylation, AlphaScreen, 2 h; AID 504332, 2011; actives 8.8% (n = 350,000); also: nearly all actives have a fitted effect of over 75% in size
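Signal arises when biotinylated H3K9 peptide, once monomethylated, bridges streptavidin donor and antibody-captured acceptor beads. Enzyme at 20 nM was preincubated 15 min with test compounds; peptide 500 nM and SAM 20 uM then reacted for 2 h.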
L3MBTL1 inh – qHTS Assay for the Inhibitors of L3MBTL1; AlphaScreen L3MBTL1–H3K9me1 peptide binding; actives 0.66% (n = 230,000); Lethal(3)malignant brain tumor-like protein 1 (Homo sapiens), Q9Y468; Potency, µM (highest dose often 57.1 µM), usual class: inhibitors; AID 485360, 2010; also: nearly all actives have a fitted effect of over 60% in size
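Displacement of a biotinylated histone H3(1-15) peptide monomethylated at Lys9 (75 nM) from L3MBTL1 (50 nM) was measured by AlphaScreen after a 30 min room-temperature compound incubation; cefsulodin titration served as intraplate control.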
BAZ2B inh – qHTS Assay for Inhibitors of BAZ2B; AlphaScreen BAZ2B-H3K14Ac peptide displacement; Potency, µM (series often up to 114 µM), usual class: inhibitors; actives 4.4% (n = 360,000); also: nearly all actives have a fitted effect of over 60% in size
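BAZ2B (50 nM) with biotin-H3(5-23)K14Ac peptide (50 nM) in PBS pH 7.4, 0.01% Tween-20, preformed 30 min, then compound 30 min at room temperature; top concentration 110uM. AlphaScreen streptavidin donor/nickel chelate acceptor beads (10 ug/mL final), 20 min dark, signal read.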
HP1b binding inh – HTS for Inhibitors of HP1-beta Chromodomain Interactions with Methylated Histone Tails; AlphaScreen HP1-beta / biotin-H3K9me3 peptide binding; Chromobox protein homolog 1 (Homo sapiens), P83916; Potency, µM (doses to about 114 µM), most hits filed as inhibitors; actives 0.56% (n = 390,000); also: nearly all actives have a fitted effect of over 70% in size
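Compound inhibition of the preformed complex between 50 nM HP1-beta and 50 nM biotinylated H3K9me3 peptide was read by AlphaScreen. Buffer was PBS pH 7.4 with 0.01% Tween-20. Incubations ran 30 min at room temperature, with 10 ug/mL donor/acceptor beads.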
Hits are given with their value; i = inactive; ? = inconclusive; nt = not tested or not shown; [ ] = another dose, or the depositor's remark. Calls follow the shape of the dose curve; as a rule, active = well fitted curve in the direction sought with a large enough effect; inconclusive = small, poorly fitted or top-dose-only effect, or another doubt; inactive = no such curve, though single readings can be large; an effect the other way counts as inactive or inconclusive.

SMILES	Sfp inh	JMJD2A Tudor inh	G9a inh	L3MBTL1 inh	BAZ2B inh	HP1b binding inh
O=[N+]([O-])c1ccc2c(c1)[nH]c(=S)n2-c1ccccc1	i	?	3.2µM	i	?	i
COc1ccccc1CNC(=O)C1CCN(S(=O)(=O)c2ccc3c(c2)CCCN3C(C)=O)CC1	nt	i	i	nt	i	i
Oc1ccc2c(ccc3[nH]cnc32)c1	i	i	50µM	i	i	i
Cc1nn(-c2ncc(C(F)(F)F)cc2Cl)c(=O)n1-c1ccc(F)cc1	i	50µM	i	i	i	i
COc1ccccc1C(=O)Nc1nnc(SCc2cc(=O)n3ccc(C)cc3n2)s1	nt	i	i	nt	i	i
COc1cc(C(Nc2ccc3c(c2)OCO3)C(=O)NC2CCCCC2)cc(OC)c1OC (stereo unspecified)	13µM	?	2.8µM	i[11.4 µM]	40µM	i
O=C(NCc1ccco1)c1ccc2c(c1)N(Cc1ccccc1)C(=O)CS2	i	i	i[12.7 µM]	nt	?	i
O=C(Cc1ccc2ccccc2c1)Nc1ccccc1Br	i	i	i	i	i	i
CC[C@H](C)[C@H](N)C(=O)N[C@H](C(=O)N[C@@H](CO)C(=O)N[C@@H](C)C(=O)N[C@H](C(=O)N[C@H](C(=O)NCC(=O)N[C@H](C(=O)N[C@@H](CC(C)C)C(=O)O)[C@@H](C)CC)C(C)C)C(C)C)[C@@H](C)CC	i	nt	nt	nt	nt	nt
Cc1cccnc1NC(=S)NC(=O)c1cccs1	79µM	22µM	?	i	i	i
CCN1C(=O)/C(=C/c2nc3ccccc3c(=O)n2-c2ccccc2)c2ccccc21	i	?	i	i	i	i
CCCc1ccc(C(=O)NNc2ccccc2F)cc1	i	i	56µM	i	i	i
Cc1nn(C(C)C(=O)NCCc2ccco2)c(=O)c2nn(-c3ccccc3)c(C)c12 (stereo unspecified)	i	79µM	i	nt	i	i
CC(C)C1Oc2cc3oc(=O)ccc3cc2C1=O (stereo unspecified)	i	i	79µM	i	i	i
COc1ccc(CNC(=O)CN2CCC(NC(=O)c3cccc(OC)c3)CC2)cc1	nt	1µM	nt	nt	nt	i
COc1ccc(NC(=S)NCCCN2CCCC2)cc1Cl	20µM	i	17.8µM	nt	?	i
O=C(CS(=O)(=O)Nc1ccc(F)cc1Cl)Nc1ccc(F)cc1Cl	i	i	i	nt	i	i
CN1c2ccccc2C(C)(C)C12CCCC(=O)N2 (stereo unspecified)	i	?	8.9µM	i	50µM	i
Cc1ccc(F)cc1N=Cc1c(O)c2ccccc2oc1=O	i	i	79.4µM	nt	i	i
COCc1cc(CN2CCN(C)CC2)c(O)c2ncccc12	i	7.94µM	i	nt	1.12µM	i
CCOC(=O)c1cnc2c(ccc3ccccc32)c1Nc1cccc(Cl)c1	nt	i	i	nt	i	i
CCc1ccccc1N1CC(c2nnc(NC(=O)c3ccco3)s2)CC1=O (stereo unspecified)	nt	i	i	nt	i	i
Cc1ccc2c(c1)[C@H]1[C@H](CO2)[C@H](c2ccccc2)[C@]2(C)C(=O)N(C)CC(=O)N12	nt	i	nt	nt	nt	i
CCC1(CC)C(=O)C2=C3C1[C@H](C(=O)OC)C=C(C(=O)OC)C[C@H]3[C@H]1C(=O)N(CC(=O)OC)C(=O)[C@H]1[C@H]2C (stereo partly specified)	i	i	nt	nt	nt	i
Cc1[nH]n(-c2ccccc2)c(=O)c1/C=N/N1CCOCC1	i	i	?	i	i	i
SMILES	Sfp inh	JMJD2A Tudor inh	G9a inh	L3MBTL1 inh	BAZ2B inh	HP1b binding inh
Cc1ccc(S(=O)(=O)c2cc(O)ccc2O)cc1C	i	i	50µM	nt	i	i
O=C(Nc1cccc([N+](=O)[O-])c1)NC1CCS(=O)(=O)C1 (stereo unspecified)	i	i	i	nt	i	i
CCc1nnc(N/N=C/c2ccccc2Cl)n1N	i	89µM	i[0.501 µM]	i	?	i
CCOc1ccc(CNC(=O)C2=Cc3cc(Br)ccc3OC2)cc1OC	nt	i	i	nt	i	i
CC1CCCCC1NC(=S)NC(=O)c1sc2ccccc2c1Cl (stereo unspecified)	31.6µM	i	nt	i	i	i
O=C(CN1CCN(S(=O)(=O)c2ccc(F)c(Cl)c2)CC1)N1CCOCC1	nt	i	1.1µM	i	i	i
Cc1cccc2sc(N(CCCN(C)C)C(=O)c3ccc4ncsc4c3)nc12	i	?	31.6µM	nt	i	i
CC(C)C/C(O)=C/c1nc2cc(Cl)ccc2oc1=O	56µM	?	35µM	i	?	i
Cc1cc(C(=O)N2CCCC(Nc3ccccc3)C2)c2ccc(F)cc2n1 (stereo unspecified)	i	i	i	nt	?	i
Cc1ccc(N=Nc2ccc3ccccc3c2O)cc1	i	3.16µM	2µM	?	1.12µM	?
CCC(=O)/C=C1\Sc2ccc(OC)cc2N1CC	50µM	i	50µM	i	i	i
O=C(O)c1ccccc1-c1c2cc(I)c(=O)c(I)c-2oc2c(I)c(O)c(I)cc12	?	18µM	nt	nt	nt	?
COc1cc(NC(=O)C2CCN(S(=O)(=O)c3ccc4[nH]c(=O)oc4c3)CC2)cc(OC)c1	i	i	i	nt	i	i
C/C(=N\NC(=O)C1(C)CC1(Br)Br)c1ccc([N+](=O)[O-])cc1 (stereo unspecified)	i	i	i	i	i	i
Nc1ccc(-n2cc(-c3ccccc3)[nH]c2=S)cc1	35µM	?	7.9µM	nt	i	i
Cc1ccccc1CS(=O)(=O)Cc1ccc(C(=O)NCc2ccc(F)cc2)o1	nt	i	i	nt	i	i
COC(=O)c1ccc(C)c(NC(=O)CSc2sc3c(O)cc(=O)[nH]c3c2C#N)c1	?	50µM	?	nt	50µM	i
CC(C)(C)OC(=O)NCc1nnc(C(C(=O)OCc2ccccc2)c2ccccc2)s1 (stereo unspecified)	nt	i	nt	nt	nt	nt
Cc1cccc(C(=O)Nc2ccc(S(=O)(=O)N3CCC(c4nc5ccccc5s4)CC3)cc2)c1	nt	i	i	nt	i	i
CO[C@H]1OC2O[C@@]3(C)CC[C@H]4[C@H](C)CC[C@@H]([C@H]1C)[C@@]24OO3 (stereo partly specified)	i	nt	i	nt	nt	nt
Cc1cc[n+](-c2nc([O-])sc2/C=N/Nc2ccc([N+](=O)[O-])cc2)cc1	i	i	44.7µM	nt	?	i
O=C(O)CC(NS(=O)(=O)c1ccc(Cl)s1)c1ccccc1 (stereo unspecified)	nt	i	i	nt	i	i
CCCCCn1c(N2CCN(c3cccc(Cl)c3)CC2)nc2c1c(=O)[nH]c(=O)n2C	i	?	i	i	i	i
O=C(c1ccc2oc(Cc3ccc(Cl)cc3)nc2c1)N1CC[C@H](O)C1	i	i	i	nt	i	i
COCCn1c(-c2ccco2)csc1=Nc1cccnc1	20µM	89µM	?	nt	?	i
